# Measured values as given in publication PMC4336329 (PLoS ONE, 2015).
# About 14,000 (4.5%) of roughly 310,000 compounds showed an effect of 50% or more. Effects have a minus sign here. For the sample, strong results were picked, then their nearest neighbours and some compounds at random.
# Biological target: human ether-à-go-go-related gene (hERG) potassium channel (human, UniProt Q12809)
# Assay: primary screen, population patch clamp on CHO cells stably expressing hERG; higher = less effect of the substance
# 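Further: peak tail current of the secondary pulse compared with the same well before compound.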
# human ether-à-go-go-related gene (hERG) potassium channel, sequence (Q12809 whole entry, looked up): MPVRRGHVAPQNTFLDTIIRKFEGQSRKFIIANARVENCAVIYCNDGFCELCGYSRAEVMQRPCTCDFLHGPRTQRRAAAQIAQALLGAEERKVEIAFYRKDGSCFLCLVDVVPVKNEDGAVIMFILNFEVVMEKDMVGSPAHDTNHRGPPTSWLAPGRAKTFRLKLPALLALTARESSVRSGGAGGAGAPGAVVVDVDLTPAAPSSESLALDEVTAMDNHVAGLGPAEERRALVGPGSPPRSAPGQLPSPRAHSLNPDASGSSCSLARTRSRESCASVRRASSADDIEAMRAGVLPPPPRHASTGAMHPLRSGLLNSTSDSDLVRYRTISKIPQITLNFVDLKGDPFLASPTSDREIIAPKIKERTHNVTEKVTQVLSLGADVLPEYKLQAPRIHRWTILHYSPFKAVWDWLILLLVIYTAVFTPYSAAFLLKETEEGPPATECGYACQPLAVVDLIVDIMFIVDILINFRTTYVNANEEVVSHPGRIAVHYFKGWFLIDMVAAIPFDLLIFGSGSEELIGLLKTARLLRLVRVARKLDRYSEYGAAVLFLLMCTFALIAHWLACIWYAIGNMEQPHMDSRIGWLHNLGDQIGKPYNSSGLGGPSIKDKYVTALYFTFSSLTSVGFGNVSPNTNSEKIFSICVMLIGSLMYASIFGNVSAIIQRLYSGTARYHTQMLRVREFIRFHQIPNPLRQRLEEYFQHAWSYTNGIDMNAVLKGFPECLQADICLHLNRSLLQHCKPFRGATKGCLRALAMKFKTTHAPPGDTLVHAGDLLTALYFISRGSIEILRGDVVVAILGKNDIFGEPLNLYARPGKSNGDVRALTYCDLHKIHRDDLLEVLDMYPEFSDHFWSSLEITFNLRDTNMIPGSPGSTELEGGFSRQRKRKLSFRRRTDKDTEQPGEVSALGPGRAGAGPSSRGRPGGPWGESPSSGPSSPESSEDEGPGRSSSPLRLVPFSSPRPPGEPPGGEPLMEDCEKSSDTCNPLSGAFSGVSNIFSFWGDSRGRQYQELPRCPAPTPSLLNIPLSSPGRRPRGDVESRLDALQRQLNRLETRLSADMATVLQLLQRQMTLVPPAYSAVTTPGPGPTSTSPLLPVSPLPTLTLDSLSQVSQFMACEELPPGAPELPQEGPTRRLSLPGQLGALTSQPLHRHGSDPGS
row,SMILES,"hERG current change (%, negative = inhibition) at 10uM"
1,COCCn1c(C)cc(C(=O)CSc2nnc(C3CC3)n2C2CC2)c1C,5.4%
2,C=CS(=O)(=O)c1ccc(Oc2ccc(S(=O)(=O)C=C)cc2)cc1,-64.3%
3,O=C(O)C(=O)O.c1ccc(OCCCN2CCCC2)cc1,-7.18%
4,COC(=O)C1C(O)=C(C=Nc2cccc3ccccc23)C(=O)CC1(C)C (centres unmarked),-2.34%
5,CC(C)OC(=O)/C(=C/c1ccc2c(c1)c1ccccc1n2C)NC(=O)c1ccccc1,-1.72%
6,O=C(O)C1CC(=O)N(c2ccc(OCc3ccc(Br)cc3)cc2)C1 (centres unmarked),6.71%
7,CC(=O)N1CCN(C(=S)c2cccc([N+](=O)[O-])c2)CC1,8.96%
8,COc1cc(OC)cc(C(=O)N2CCC(C(=O)c3ccc(F)cc3)CC2)c1,-30.8%
9,COc1ccccc1NC(=O)N(CCN(C)C)Cc1cc2cc(C)ccc2[nH]c1=O,-50.2%
10,CN1C(=O)c2ccc(C(=O)Nc3ccccc3O)cc2C1=O,4.6%
11,O=C(CSc1ccc(Cl)cc1)N1CCCC1,16.6%
12,Cc1ccc2nc3c(c(Nc4ccccc4)c2c1)CCC3.Cl,-71.7%
13,COc1ccc2nc(N(CCN(C)C)C(=O)c3ccc(C(=O)c4ccccc4)cc3)sc2c1.Cl,-39.2%
14,CCn1cnc2cc(NCc3ccc(Cl)cc3)ccc21,-68%
15,COc1cc(CN2CCC(C(N)=O)CC2)ccc1OCc1ccccc1.O=C(O)C(=O)O,-39.9%
16,O=C1c2ccccc2C(=O)N1CCc1nc(-c2cccnc2)no1,-12.2%
17,COc1ccccc1C(=O)Nc1c2c(nn1-c1ccc([N+](=O)[O-])cc1)CS(=O)(=O)C2,11.7%
18,COc1cccc(/C=N/Nc2cc(Cl)nc(C)n2)c1O,20.8%
19,O=C(NCCCn1ccnc1)C1CCCN(S(=O)(=O)c2ccc(F)cc2)C1 (centres unmarked),10.7%
20,Cc1cc(OCC(=O)NCCCn2ccnc2)c2c(C)cc(=O)oc2c1,-22.5%
21,CC1CCC(C(C)C)C(OCC(O)CN2CCCC(C)C2)C1.Cl (centres unmarked),-31.6%
22,O=C(Nc1cccc(C(F)(F)F)c1)c1cc(S(=O)(=O)N2CCCCC2)ccc1N1CCOCC1,-8.02%

row,SMILES,"hERG current change (%, negative = inhibition) at 10uM"
1,CCN(C(=O)COC(=O)c1ccco1)c1c(N)n(Cc2ccccc2)c(=O)[nH]c1=O,-0.805%
2,CCOc1ccc2nc(N(CCN(CC)CC)C(=O)c3ccc([N+](=O)[O-])cc3)sc2c1.Cl,-65.7%
3,CCOC(=O)C1CCC(CNCc2ccc(Cl)cc2)CC1 (centres unmarked),-69.2%
4,COc1ccc(NC(=O)CN(C)C(=O)c2ccc(N3CCCC3)c([N+](=O)[O-])c2)cc1,-54%
5,O=C(CN1c2cccc3cccc(c23)S1(=O)=O)Nc1ccccc1,24.3%
6,O=C1CCN(CCCc2ccccc2)CCN1[C@H](CO)c1ccccc1,-29.7%
7,N#CCC(=O)N/N=C/c1ccccc1Cl,6.55%
8,NS(=O)(=O)c1cccnc1Nc1cccc(Cl)c1,11.8%
9,Cl.OC(COCc1ccc(Cl)cc1)CN1CCCCC1 (centres unmarked),-35.8%
10,COc1ccc(-n2nc(C(=O)N3CCC(N4CCCCC4)CC3)c3c4ccccc4n(C)c3c2=O)cc1,7.1%
11,CC(=O)Nc1ccc(N(C(=O)c2cnccn2)C(C(=O)NC2CCCCC2)c2ccc(F)cc2)cc1 (centres unmarked),0.645%
12,Cl.O=C(CN1CCCC(O)C1)N1c2ccccc2Sc2ccc(C(F)(F)F)cc21 (centres unmarked),-7.16%
13,CC(C)Cn1cnc2sc3c(c2c1=N)CCCC3,-25.2%
14,COc1ccc(/C=C/CN2CCCC(C(=O)c3cc(F)ccc3F)C2)cc1 (centres unmarked),-76.4%
15,COc1ccccc1OCCCCCCN1CCOCC1.O=C(O)C(=O)O,0.0271%
16,O=C(Nc1cccc(F)c1)C1CCN(C(=O)c2ccc(Cl)cc2)CC1,-49.4%
17,Cc1cc(C(=O)NC2CC(C)(C)Cc3c2cnn3-c2ccc(F)cc2)no1 (centres unmarked),-32.8%
18,NS(=O)(=O)c1ccc(NCCCn2ccnc2)c([N+](=O)[O-])c1,8.43%
19,COc1ccccc1CCC(=O)N1CCC(n2nccc2NC(=O)C2CCOC2)CC1 (centres unmarked),23.1%
20,CCC(C)N=Cc1c(Nc2ccccc2)nc2c(C)cccn2c1=O (centres unmarked),17.6%
21,Cc1ccn2c(NC(=O)c3ccco3)c(-c3ccccc3)nc2c1,-23.7%
22,Cc1ccc(N2CC(C(=O)NCc3nnnn3-c3ccc(C)c(C)c3)CC2=O)cc1 (centres unmarked),-19.8%
